Structures are written as SMILES. Values joined by “and” are separate entries in the source; they are usually repeats but may differ in a detail not shown here. Identical values can stand only once. Inconclusive results are not listed. Some compounds were tested as several samples or in several runs, with calls that do not always agree. Active and inactive are the calls of the source. Unless noted, calls come from the whole dose curve.

A short description of experiment [1]: Nuclear factor erythroid 2-related factor 2/antioxidant responsive element (Nrf2/ARE) small molecule agonists: qHTS cell viability counter screen in human keratinocytes (AID 1919968; active = well fitted curve in the direction sought with a large enough effect in the repeat runs; an effect the other way counts as inactive or inconclusive; note: nearly all actives have a fitted effect of over 55% in size; note: potency is the fitted concentration of half-maximal effect). Summed up:
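Parallel cytotoxicity read: KeratinoSens HaCaT cells, compound treatment 23 h, viability by CellTiter-Fluor fluorescence 1 h post-reagent.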
(qHTS replaces the single test concentration by a dilution series.)

Experiment [2] is described as follows: Nuclear factor erythroid 2-related factor 2/antioxidant responsive element (Nrf2/ARE) small molecule agonists: luciferase reporter gene qHTS assay in human keratinocytes (AID 1919969). Note: nearly all actives have a fitted effect of over 35% in size. A general note: Reporter assays use an easily measured gene product as a stand-in for the process of interest.
The target in experiment [3] is Gonadotropin-releasing hormone receptor (Homo sapiens) (UniProt P30968). The experiment in a line: Human gonadotropin-releasing hormone receptor (GnRHR) small molecule agonists, calcium flux assay in GnRHR-HEK293 cells (AID 1920063). Note: nearly all actives have a fitted effect of over 35% in size. In a few lines: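 Calcium flux, agonist mode, human GnRHR stably integrated in HEK293; dye 1 h at 37 C before compound; Ex/Em=480/540 kinetic read, 3 min; 15 concentrations, triplicate.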
Sequence of Gonadotropin-releasing hormone receptor (Homo sapiens) (P30968 whole entry, looked up): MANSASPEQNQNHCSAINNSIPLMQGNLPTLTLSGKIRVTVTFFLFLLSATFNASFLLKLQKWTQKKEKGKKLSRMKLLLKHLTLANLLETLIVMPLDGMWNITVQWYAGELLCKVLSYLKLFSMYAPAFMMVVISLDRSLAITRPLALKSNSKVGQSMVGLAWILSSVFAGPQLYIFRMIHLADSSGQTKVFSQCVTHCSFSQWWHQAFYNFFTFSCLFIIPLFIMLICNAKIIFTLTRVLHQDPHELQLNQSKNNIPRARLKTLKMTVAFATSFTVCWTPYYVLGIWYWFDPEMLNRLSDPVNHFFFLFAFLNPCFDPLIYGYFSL
On the technique in general: Calcium assays in cells follow changes in intracellular calcium, usually with a dye or a luminescent sensor.

The target of experiment [4] is KiSS-1 receptor (Homo sapiens) (UniProt Q969F8). The experiment in a line: Human kisspeptin (KISS1R) small molecule agonists, calcium flux assay in KISS1R-HEK293 cells (AID 1920064; active = well fitted curve in the direction sought with a large enough effect in the repeat runs; an effect the other way counts as inactive or inconclusive). In a few lines:
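Triplicate 15-concentration series were applied to dye-loaded human KISS1R HEK293 cells, and agonist-evoked calcium fluorescence was captured for 3 min.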

Experiment [5] in a line: G protein-coupled receptor (GPCR) small molecule agonists, calcium flux assay: HEK293 wild type cell line counter screen (AID 1920065). In a few lines:
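Non-specific calcium responders were flagged by adding DMSO-dissolved compounds to dye-loaded cells and reading 480/540 nm fluorescence each second for 3 min; ATP served as positive control.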

Experiment [6] in a line: p53 small molecule agonists, cell-based qHTS assay with human liver microsomes (AID 1963577). Summed up: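 Fluorescence of the beta-lactamase reporter in p53RE-bla cells, detected with LiveBLAzer substrate (2 h, room temperature, dark), served as the read-out after 16 h compound exposure at 37 C with human liver microsomes and NADPH, each 0.5 mg/mL final.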
Experiment [7] can be described thus: p53 small molecule agonists, cell-based qHTS assay with rat liver microsomes (AID 1963578). Summed up: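 Cells carrying a p53 response element–beta-lactamase reporter were plated and rested 5 h, then dosed with compound in DMSO plus rat liver microsomes and NADPH, each at 0.5 mg/mL final. After 16 h at 37 C, LiveBLAzer substrate was added for 2 h.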
Experiment [8] can be described thus: p53 small molecule agonists, cell-based qHTS assay with human liver microsomes: qHTS cell viability counter screen (AID 1963579). Note: nearly all actives have a fitted effect of over 45% in size. Note: potency is the fitted concentration of half-maximal effect. Summed up: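 Cytotoxicity counter screen: p53RE-bla, 4,000 cells/well; 5 h settle, 37 C/5% CO2; cpd + HLM 0.5 mg/mL + NADPH 0.5 mg/mL (final); 16 h, 37 C; CellTiter-Glo, 30 min RT, luminescence.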
Experiment [9] can be described thus: p53 small molecule agonists, cell-based qHTS assay with rat liver microsomes: qHTS cell viability counter screen (AID 1963580). Note: nearly all actives have a fitted effect of over 45% in size. Note: potency is the fitted concentration of half-maximal effect. Summed up:
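Rat liver microsome (0.5 mg/mL final) and NADPH (0.5 mg/mL final) co-incubation with compounds for 16 h at 37 C on HCT-116 p53RE-bla cells; cytotoxicity taken from intracellular ATP luminescence.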

Experiment [10] in a line: p53 small molecule agonists, cell-based qHTS assay: qHTS cell viability counter screen (AID 1963581). Note: nearly all actives have a fitted effect of over 45% in size. In a few lines:
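Multiplexed with the reporter read, a CellTiter-Glo step (30 min, room temperature) gauges ATP-based viability of HCT-116 p53RE-bla cells after 16 h compound incubation at 37 C.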

Experiment [11] deals with 5-hydroxytryptamine receptor 2A (Homo sapiens) (UniProt P28223). The experiment in a line: 5-hydroxytryptamine receptor 2A (HTR2A) small molecule agonists, cell-based qHTS assay (AID 1963587). Note: nearly all actives have a fitted effect of over 30% in size. In a few lines:
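Kinetic calcium-flux fluorescence (2 min, 1 sec intervals) after compound addition in agonist mode. HTR2A-CHO cells were cultured 18 h, then dye-loaded 1 h at 37 C.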

The target in experiment [12] is Muscarinic acetylcholine receptor M1 (Homo sapiens) (UniProt P11229). The experiment can be described thus: Cholinergic receptor muscarinic 1 (CHRM1) small molecule antagonists, cell-based qHTS assay (AID 1963588). Note: nearly all actives have a fitted effect of over 40% in size. In a few lines: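 Compounds were tested at 15 concentrations in three independent runs. Dye-loaded CHRM1-CHO cells were exposed 5 min at room temperature before stimulation by acetylcholine added at 50nM. Intracellular calcium was read kinetically on FDSS for 3 min.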
Sequence of Muscarinic acetylcholine receptor M1 (Homo sapiens) (P11229 whole entry, looked up): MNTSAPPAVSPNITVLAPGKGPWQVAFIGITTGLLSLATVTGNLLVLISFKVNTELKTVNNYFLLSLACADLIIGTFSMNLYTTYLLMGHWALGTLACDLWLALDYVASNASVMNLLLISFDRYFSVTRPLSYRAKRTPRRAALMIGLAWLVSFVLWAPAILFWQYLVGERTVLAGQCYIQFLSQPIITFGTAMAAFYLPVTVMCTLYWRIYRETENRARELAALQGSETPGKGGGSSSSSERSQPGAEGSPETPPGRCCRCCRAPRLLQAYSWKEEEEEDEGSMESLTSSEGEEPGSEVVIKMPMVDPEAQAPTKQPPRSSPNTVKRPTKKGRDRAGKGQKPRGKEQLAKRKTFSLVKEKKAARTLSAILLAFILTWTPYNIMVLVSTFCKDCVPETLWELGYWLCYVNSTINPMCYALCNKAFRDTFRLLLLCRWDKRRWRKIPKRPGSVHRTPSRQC

For experiment [13] the target is unchanged. The experiment can be described thus: Cholinergic receptor muscarinic 1 (CHRM1) small molecule agonists, cell-based qHTS assay (AID 1963589). Note: nearly all actives have a fitted effect of over 35% in size. Summed up: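 qHTS, 15-point titration, 3 independent runs: compounds pin-transferred onto dye-loaded CHRM1-CHO cells (human M1), calcium fluorescence followed every second to detect agonism.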
Experiment [14] is described as follows: cAMP Responsive Elements (CRE) small molecule agonists, cell-based qHTS assay (AID 1963590). In a few lines: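 Quantitative HTS for CRE agonists: HEK 293T CRE-bla cells, overnight plating, 3 h compound incubation at 37 C/5% CO2, then 2 h room-temperature LiveBLAzer B/G FRET substrate loading.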
Experiment [15] can be described thus: cAMP Responsive Elements (CRE) small molecule antagonists, cell-based qHTS assay (AID 1963591; active = well fitted inhibition curve with a large enough effect in the signal ratio in the repeat runs, not every such curve was filed as active; the % refers to the signal ratio). Summed up: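 Fluorescence intensity from cleaved LiveBLAzer B/G substrate (2 h, room temperature) quantified CRE-bla activity in HEK 293T cells exposed 3 h to compound with 0.25 uM final NKH477.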
The target in experiment [16] is Beta-2 adrenergic receptor (Homo sapiens) (UniProt P07550). The experiment in a line: Adrenergic beta2 receptor (ADRB2) small molecule antagonists, cell-based qHTS assay (AID 1963592). Note: series mostly up to about 92 µM; nearly all actives have a fitted effect of over 50% in size. In a few lines: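 Assay format: CHO-ADRB2 cells, 18-20hr seeding at 37C/5% CO2, then compound plus 1nM isoproterenol agonist mix for 0.5hr RT. Homogeneous time-resolved fluorescence cAMP detection after 1hr, expressed as 665/615 nm ratio.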
Sequence of Beta-2 adrenergic receptor (Homo sapiens) (P07550 whole entry, looked up): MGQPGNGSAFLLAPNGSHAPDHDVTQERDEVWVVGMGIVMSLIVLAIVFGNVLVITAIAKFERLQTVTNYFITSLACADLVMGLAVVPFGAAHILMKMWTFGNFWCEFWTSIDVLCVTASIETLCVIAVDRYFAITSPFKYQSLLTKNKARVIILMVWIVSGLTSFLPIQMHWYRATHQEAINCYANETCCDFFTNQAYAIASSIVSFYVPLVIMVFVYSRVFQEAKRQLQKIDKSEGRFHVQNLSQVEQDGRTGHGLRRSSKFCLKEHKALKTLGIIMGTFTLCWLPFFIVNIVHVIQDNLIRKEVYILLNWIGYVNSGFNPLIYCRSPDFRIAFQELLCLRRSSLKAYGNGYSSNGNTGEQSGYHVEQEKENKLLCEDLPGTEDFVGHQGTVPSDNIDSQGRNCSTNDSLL

Experiment [17] deals with D(2) dopamine receptor (Homo sapiens) (UniProt P14416). The experiment in a line: Dopamine D2 receptor (DRD2) small molecule antagonists, cell-based qHTS assay (AID 1963595; active = well fitted inhibition curve with a large enough effect in the signal ratio in the repeat runs, with a control signal flat; the % refers to the signal ratio). Summed up:
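Antagonist mode in DRD2-HEK293 cells: after compound addition with 0.1 mM Ro20-1724, cells received quinpirole (12 nM) and NKH477 (200 nM) for 30 min at room temperature; HTRF cAMP read after 1 h detection.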

Experiment [18] addresses 5-hydroxytryptamine receptor 2A (Homo sapiens) (UniProt P28223). The experiment can be described thus: 5-hydroxytryptamine receptor 2A (HTR2A) small molecule antagonists, cell-based qHTS assay (AID 1963586). Note: nearly all actives have a fitted effect of over 45% in size. Summed up:
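CHO cells stably expressing human HTR2A were plated for 18 h at 37 C, then loaded with calcium dye for 1 h. Compounds were preincubated 5 min at room temperature before DOI (4 nM solution) was added. Kinetic fluorescence was read for 3 min.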

Experiment [19] deals with D(2) dopamine receptor (Homo sapiens) (UniProt P14416). The experiment can be described thus: Dopamine D2 receptor (DRD2) small molecule agonists, cell-based qHTS assay (AID 1963594). Note: nearly all actives have a fitted effect of over 35% in size. Summed up: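 cAMP accumulation in DRD2-HEK293 cells measured by HTRF after 1 h detection; compounds added 10 min before NKH477 (200nM […]) forskolin-analogue stimulation, 30 min at room temperature, with Ro20-1724 present at 0.1 mM final.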
Sequence of D(2) dopamine receptor (Homo sapiens) (P14416 whole entry, looked up): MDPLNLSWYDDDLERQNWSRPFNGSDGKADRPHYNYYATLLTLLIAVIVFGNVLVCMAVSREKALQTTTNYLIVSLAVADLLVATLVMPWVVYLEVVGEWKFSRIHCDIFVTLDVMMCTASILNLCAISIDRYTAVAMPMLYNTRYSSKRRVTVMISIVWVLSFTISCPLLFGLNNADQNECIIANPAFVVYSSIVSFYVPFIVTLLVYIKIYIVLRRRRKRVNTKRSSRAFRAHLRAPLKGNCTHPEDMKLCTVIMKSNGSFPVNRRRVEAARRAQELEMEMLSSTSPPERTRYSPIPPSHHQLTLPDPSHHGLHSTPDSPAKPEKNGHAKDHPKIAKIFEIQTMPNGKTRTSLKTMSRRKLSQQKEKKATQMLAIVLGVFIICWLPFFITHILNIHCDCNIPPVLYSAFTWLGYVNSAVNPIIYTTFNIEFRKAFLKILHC

Sequence of KiSS-1 receptor (Homo sapiens) (Q969F8 whole entry, looked up): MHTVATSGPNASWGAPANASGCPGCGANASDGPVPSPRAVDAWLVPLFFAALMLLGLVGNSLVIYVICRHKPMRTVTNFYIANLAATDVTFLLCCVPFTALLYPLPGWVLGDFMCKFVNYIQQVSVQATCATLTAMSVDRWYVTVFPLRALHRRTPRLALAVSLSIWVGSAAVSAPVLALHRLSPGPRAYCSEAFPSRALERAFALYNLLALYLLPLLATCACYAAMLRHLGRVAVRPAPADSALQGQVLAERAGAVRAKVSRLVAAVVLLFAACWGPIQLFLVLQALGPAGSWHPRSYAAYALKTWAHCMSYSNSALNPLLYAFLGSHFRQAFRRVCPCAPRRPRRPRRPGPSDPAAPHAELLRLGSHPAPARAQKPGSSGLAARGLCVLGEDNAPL
Sequence of 5-hydroxytryptamine receptor 2A (Homo sapiens) (P28223 whole entry, looked up): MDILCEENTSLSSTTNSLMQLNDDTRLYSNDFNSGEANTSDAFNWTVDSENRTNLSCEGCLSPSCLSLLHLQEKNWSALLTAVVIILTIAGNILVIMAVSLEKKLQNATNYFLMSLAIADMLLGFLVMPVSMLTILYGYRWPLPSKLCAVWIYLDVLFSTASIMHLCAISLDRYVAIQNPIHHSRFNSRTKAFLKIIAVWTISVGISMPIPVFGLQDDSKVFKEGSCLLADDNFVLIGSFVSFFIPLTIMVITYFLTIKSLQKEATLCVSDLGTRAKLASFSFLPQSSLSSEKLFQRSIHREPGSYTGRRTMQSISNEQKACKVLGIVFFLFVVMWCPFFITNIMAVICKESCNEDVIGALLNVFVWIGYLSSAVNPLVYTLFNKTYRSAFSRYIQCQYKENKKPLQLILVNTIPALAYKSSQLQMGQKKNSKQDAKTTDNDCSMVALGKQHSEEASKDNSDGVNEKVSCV

Consider `COc1ccccc1OC`, for which the Potency entry in [1], in experiment [2], in [3], in experiment [4], in experiment [5] and in [6] was “inactive” in each case. Further, the Potency entry in [7], in [8], in experiment [9], in experiment [10], in [11] and in experiment [12] was “inactive” in each case. The Potency entry in experiment [13], in experiment [14], in [15], in experiment [16] and in experiment [17] was “inactive” each time.

Turning to `CC(C)Oc1cc(-n2nc(C(C)(C)C)oc2=O)c(Cl)cc1Cl`, the Potency entry in experiment [1], in experiment [2], in experiment [3], in experiment [4], in experiment [5] and in experiment [6] was “inactive” in each case. The Potency result in [7], in [8], in experiment [9], in experiment [10], in [18] and in [11] was “inactive” in each case. Also, the Potency entry in experiment [12], in experiment [13], in experiment [14], in experiment [15], in [16] and in experiment [19] was “inactive” throughout. In [17], the Potency result is “inactive”.

`CCCCCCCCCCCC#N`: the Potency result in experiment [1], in experiment [2], in [3], in [4], in [5] and in experiment [6] was “inactive” throughout. The Potency entry in experiment [7], in experiment [9], in experiment [10], in experiment [18], in [11] and in experiment [12] was “inactive” each time. The Potency entry in [13], in [14], in experiment [15], in experiment [16], in experiment [19] and in experiment [17] was “inactive” throughout. In addition, the Potency result in [8] was “inactive and 42.3 µM (active)”.

Regarding `C[C@]1(O)CC[C@H]2[C@@H]3CCC4=CC(=O)CC[C@]4(C)[C@@]3(F)[C@@H](O)C[C@@]21C`, the Potency result in experiment [1], in [2], in [3], in experiment [4], in experiment [5] and in [6] was “inactive” in each case. The Potency result in experiment [7], in experiment [8], in experiment [9], in [10], in experiment [18] and in [11] was “inactive” each time. Also, the Potency result in [13], in experiment [14], in [15], in experiment [16], in experiment [19] and in experiment [17] was “inactive” in each case.

For `C[N+](=O)[O-]`, the Potency entry in experiment [1], in experiment [2], in experiment [3], in [4], in [5] and in [6] was “inactive” in each case. Moreover, the Potency entry in experiment [7], in experiment [8], in experiment [9], in experiment [10], in [18] and in experiment [11] was “inactive” each time. Moreover, the Potency result in experiment [12], in experiment [13], in experiment [14], in [15], in experiment [16] and in experiment [17] was “inactive” in each case.

Turning to `CCN(C)N=O`, the Potency result in experiment [1], in experiment [2], in experiment [3], in [4], in [5] and in [6] was “inactive” throughout. For the same compound, the Potency result in [7], in [8], in [9], in [10], in [18] and in experiment [11] was “inactive” each time. Further, the Potency result in experiment [12], in experiment [13], in experiment [14], in experiment [15], in experiment [16] and in experiment [19] was “inactive” throughout. The Potency result in [17] was “inactive”.

As to `CCCCCCCCCc1ccc(O)cc1`, the Potency is 27.6 µM (active) in [1]; “inactive and 40.8 µM (active)” in [9]. For the same compound, the Potency result in experiment [2], in [3], in [4], in experiment [5], in [6] and in experiment [7] was “inactive” throughout. Also, the Potency entry in experiment [8], in experiment [10], in experiment [14], in experiment [16] and in experiment [17] was “inactive” each time.

The values are drawn from PubChem BioAssay (Tox21).
